# Screens deposited in PubChem BioAssay by several laboratories.
# TIM10 inh – growth inhibitors of isogenic TIM10 control yeast, primary screen, counter-screen for tim10-1 yeast inhibitor project, luminescence, uHTS; S. cerevisiae TIM10 strain growth, BacTiter-Glo luminescence, 24 h; inhibition, % at 10 µM; hit rate 1.4% among 330,000; AID 463195, 2010;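 active = inhibition of 40% or more at the single tested concentration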;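 also: wild-type TIM10 isogenic control strain grown at permissive 25 °C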
# PfHsp90 yeast 2 – growth inhibition of PfHsp90-expressing yeast, primary screen, antimalarial PfHsp90 inhibitor project, S. cerevisiae, BacTiter-Glo luminescence, single point, set 2 | hit rate 0.32% among 310,000 | inhibition, % at 9.4 µM | BacTiter-Glo ATP, 48 h; yeast lacking PDR1 and PDR3 efflux regulators;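 active = every replicate shows inhibition above about 80%, whatever the replicate mean, limit read from the data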;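 also: 0% = DMSO neutral controls and 100% = 20 µM radicicol positive controls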
# tim23-1 inh – growth inhibitors of tim23-1 mutant yeast, primary screen, luminescence, uHTS; S. cerevisiae tim23-1 growth, BacTiter-Glo luminescence, 24 h; inhibition, % at 20 µM; hit rate 1.3% among 330,000;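 active = growth inhibition of the mutant yeast at or above 50%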;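 also: temperature-sensitive mutant grown at 25 °C; plate controls were DMSO-treated mutant yeast for no effect and medium wells lacking yeast for full effect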
# tim10-1 inh – growth inhibitors of tim10-1 mutant yeast, primary screen, luminescence, uHTS; S. cerevisiae tim10-1 ts strain growth, BacTiter-Glo, 24 h; inhibition, % at 20 µM; hit rate 2.2% among 330,000; AID 463190, 2010;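 active = inhibition of at least 40%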;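 also: mutant grown at 25 °C; 0% = DMSO wells with yeast and 100% = wells holding no yeast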
# Rce1 inh – yeast Rce1p protease inhibitors, primary screen, biochemical, fluorescence, cell-free homogeneous; CAAX prenyl protease 2 (Saccharomyces cerevisiae (strain ATCC 204508 / S288c)), Q03530; yeast membranes, quenched prenylated peptide cleavage fluorescence; calls only; hit rate 0.27% among 290,000; AID 2563, 2010;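 active = fall in fluorescence gain of 50% or more versus controls, with final raw signal at or below 3038400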;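 also: plate controls were neutral control wells for no effect and wells lacking membranes for full effect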
# Target sequence (Q03530 whole entry, looked up): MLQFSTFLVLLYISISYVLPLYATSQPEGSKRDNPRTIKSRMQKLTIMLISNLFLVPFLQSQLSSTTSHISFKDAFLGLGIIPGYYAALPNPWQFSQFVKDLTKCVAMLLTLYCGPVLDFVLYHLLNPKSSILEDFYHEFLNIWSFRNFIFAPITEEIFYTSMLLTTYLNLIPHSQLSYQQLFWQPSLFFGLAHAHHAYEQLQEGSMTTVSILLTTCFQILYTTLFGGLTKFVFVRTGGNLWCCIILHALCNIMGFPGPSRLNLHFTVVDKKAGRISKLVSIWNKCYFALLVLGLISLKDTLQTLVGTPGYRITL
# TIM10 conf – growth inhibitors of wild-type TIM10 yeast, confirmation, counter-screen for tim10-1 synthetic lethality project, single concentration, luminescence, S. cerevisiae; shares compounds with TIM10 inh; S. cerevisiae tim10 strain growth, BacTiter-Glo luminescence, 24 h; inhibition, % at 10 µM; hit rate 63% among 4,600; AID 463215, 2010;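 active = inhibition of yeast growth at or above a set limit in either of two replicates at 10 µM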;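 also: this counterscreen used the strain with wild-type TIM10; 0% = yeast with DMSO and 100% = medium wells lacking yeast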
# The depositor's hits bear a star; i = inactive; / = no result given; + = active, no number. A selection: hits, their analogues and other compounds. The true share with any hit is near 3.7%.
SMILES,TIM10 inh,PfHsp90 yeast 2,tim23-1 inh,tim10-1 inh,Rce1 inh,TIM10 conf
CC(C)CC(=O)NC(=S)Nc1ccc(NC(=O)c2cccs2)cc1,51*,-6,21,8,i,30
COc1ccc(-c2cc3ccccc3oc2=O)cc1NC(=O)c1ccc(Br)o1,-2,-34,-25,-20,i,/
O=C(/C=C/c1ccccc1)COC(=O)c1ccccc1,/,0,/,/,/,/
Cc1cc(Nc2ccc(Br)cc2)nc(-c2ccccc2O)n1,43*,-25,45,34,i,49*
CCC(C(=O)Nc1cccc(C(F)(F)F)c1)c1ccccc1 (stereo not given),40*,-23,29,39,i,47*
O=C(CCCc1ccccn1)c1cccc2ccccc12,/,-14,/,/,/,/
Cc1ccc(Cn2cnc3ccccc32)cc1C,40*,6,19,1,i,20
COCCSc1nnc(NC(=O)c2ccco2)s1,67*,/,16,6,i,12
O=C(COC(=O)c1ccc([N+](=O)[O-])o1)Nc1ccc(Br)cc1F,47*,/,19,-32,/,50*
O=C(O)c1ccccc1C(=O)NNc1ccc(Cl)cc1,46*,-9,8,26,i,30*
CCCCN1C=C(C(C)=O)C(=O)CC1,/,10,/,/,/,/
CCOc1ccc(S(=O)(=O)N2CCCCC2)cc1NC(=O)C1CCC1,1,-5,0,2,i,/
COc1ccccc1NC(=O)CSCc1ccc([N+](=O)[O-])cc1,50*,15,38,34,i,15
COc1ccc(/C=N/NC(=S)N[C@H]2CC3CCC2C3)cc1 (stereo not given in full),47*,-11,29,29,i,36*
CC(Sc1nnc(-c2ccco2)n1C)C(=O)N1C(C)CCCC1C (stereo not given),11,-11,10,11,i,/
Cc1ccc2nc(/C(C#N)=C\c3ccc([N+](=O)[O-])o3)[nH]c2c1,84*,105*,29,17,i,95*
O=C(Nc1c(-c2ccccc2)nc2ccccn12)c1cccs1,4,/,-1,3,i,/
CC(C)(C)n1nnnc1C(c1cccs1)N(Cc1ccc(Cl)cc1)CC1CCCO1 (stereo not given),41*,-22,41,35,i,-19
Cc1c(C(=O)OC2CCCCC2)[nH]c2c1C(=O)CC(C)(C)C2,96*,-23,21,-7,i,-7
Cc1ccc(C(=O)c2oc3nc(C)cc(C)c3c2N)cc1,14,36,18,11,i,/
CCOC(=O)c1cnn(-c2ccc(NS(=O)(=O)c3ccc(Cl)cc3)cc2)c1C(F)(F)F,52*,-11,28,27,i,6
COCCOc1ccc(C(F)(F)F)cc1NC(=O)COC(=O)c1cc([N+](=O)[O-])ccc1N1CCOCC1,19,-75,14,18,i,/
FC(F)(F)c1cccc(NCc2n[nH]c(=S)n2C2CCCCC2)c1,20,-8,33,7,i,/
COC(=O)[C@@H]1CCCN1C(=O)CCc1nnc(CCC2CCCCC2)o1,45*,18,16,22,i,-22
CN1CCN(C(=O)CSc2nnc(COc3ccc(Cl)cc3)o2)CC1,-6,14,13,8,i,/
SMILES,TIM10 inh,PfHsp90 yeast 2,tim23-1 inh,tim10-1 inh,Rce1 inh,TIM10 conf
O=[N+]([O-])c1ccc(N/N=C/c2cccnc2)cc1,42*,-6,15,-54,i,30
COc1ccc2[nH]cc(CCNS(=O)(=O)Cc3ccccc3)c2c1,-1,-23,15,22,i,/
FC(F)(F)c1cccc(NC(=S)NCc2ccccc2)c1,47*,27,32,35,i,49*
CC(=O)C(Sc1nc(NC(C)(C)C)nc(N(C)C)n1)C(C)=O,44*,18,27,29,i,12
COc1ccc(CNC(=O)c2ccc(CS(=O)(=O)c3ccc(C)cc3)o2)cc1,7,4,1,-4,i,/
Cc1ccc(N=Cc2c(O)n(-c3nccs3)c(=O)c3ccccc23)cc1,41*,-12,-2,14,i,-8
COc1ccc(NC(=O)c2cc3n(n2)C(C(F)(F)F)CC(c2ccc4c(c2)OCO4)N3)cc1OC (stereo not given),41*,-2,34,38,/,35*
C/C(CC(=O)Nc1ccccc1)=N\NC(=O)COc1ccc(C)cc1Br,7,-18,35,22,i,/
COc1ccc(CCN(C)C(=S)Nc2ccc(SC(F)F)cc2)cc1OC,10,-13,12,7,i,/
Cn1c(=O)c2c(-c3ccccc3)n3c4ccccc4ncc3c2n(C)c1=O,42*,/,17,24,i,-16
COc1ccc(-c2oc3ncn(CCN4CCOCC4)c(=N)c3c2-c2ccc(OC)cc2)cc1,42*,-2,35,37,i,19
CNc1ccc(/C=C2\COc3ccccc3C2=O)cc1[N+](=O)[O-],1,19,9,10,i,/
COc1cc(O)cc(O)c1C(=O)/C=C/c1ccccc1,30,-9,36,37,i,/
CCc1cccc(C)c1NC(=S)NCC1CCN(c2ccc(OC)cc2)C1 (stereo not given),57*,-38,36,27,i,59*
COc1ccc(NC(NC(=O)c2ccc(OC)cc2)C(Cl)(Cl)Cl)cc1 (stereo not given),42*,-1,35,33,i,26*
CCOC(=O)CN1C(=O)Nc2ccc(Br)cc2C1c1ccccc1 (stereo not given),23,/,10,20,/,/
O=C(NCC1CCCO1)c1cc2ccccc2oc1=O (stereo not given),95*,-7,6,6,i,-6
O=C(c1cc(S(=O)(=O)N2CCOCC2)ccc1F)N(CCc1ccccc1)Cc1ccccc1,18,-4,29,28,i,/
COc1ccc(CCN(C)C(=S)NC(=O)c2ccc(F)cc2Cl)cc1OC,45*,17,34,31,i,20
CN(CC(=O)Nc1ccccc1Cl)CC(=O)Nc1ccccc1[N+](=O)[O-],11,/,-4,7,i,/
O=C(CNC(=S)N(Cc1ccccc1Cl)C1CCCC1)NCCCN1CCOCC1,-3,7,11,9,i,/
COc1cccc(-c2csc(N3CCN(C(=O)NC45CC6CC(CC(C6)C4)C5)CC3)n2)c1,42*,-26,24,34,+,25
